1 sequence from PMC7862700, “An all-to-all approach to the identification of sequence-specific readers for epigenetic DNA modifications on cytosine” can be followed below.

Common to all, as to assay: DAPPL (digital affinity profiling via proximity ligation, sequencing); 10 mM Tris-HCl pH 7.5, 50 mM NaCl, 1 mM DTT, 4% glycerol, room temperature, 30 min; GST-TFs on glutathione beads, 16-mer random dsDNA library, 0.1% formaldehyde crosslink after washing; high values mean tight binding
Common to all, as to details: protein: recombinant; tags: N-terminal GST; dsDNA, one strand shown

The target in experiment [1] is T1, FLI1 (Homo sapiens, UniProt Q01543 1-452).
T1 sequence: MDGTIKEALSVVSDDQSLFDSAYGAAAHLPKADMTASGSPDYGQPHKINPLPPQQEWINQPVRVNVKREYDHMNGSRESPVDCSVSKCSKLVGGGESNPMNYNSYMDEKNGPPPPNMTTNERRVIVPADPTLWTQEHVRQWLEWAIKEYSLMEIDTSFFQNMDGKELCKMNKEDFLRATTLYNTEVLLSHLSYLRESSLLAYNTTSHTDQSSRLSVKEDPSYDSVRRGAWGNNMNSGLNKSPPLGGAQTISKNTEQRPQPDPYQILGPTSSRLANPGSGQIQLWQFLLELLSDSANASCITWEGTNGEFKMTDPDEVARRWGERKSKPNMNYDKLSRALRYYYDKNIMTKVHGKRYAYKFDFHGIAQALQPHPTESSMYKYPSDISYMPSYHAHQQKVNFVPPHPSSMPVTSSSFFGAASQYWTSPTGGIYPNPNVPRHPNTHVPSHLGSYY
The method in brief:
(§1)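 GST fusions of human transcription factors were expressed in yeast and captured with glutathione beads. Once given DNA barcodes and pooled alongside a tag-only sample, they were incubated for 30 min at room temperature with 200 nmole of a random double-stranded 16-mer DNA library in Tris/NaCl/DTT/glycerol buffer, then washed, crosslinked (0.1% formaldehyde), proximity-ligated, PCR-amplified and sequenced on an Illumina NextSeq500. The binding signal of each hexamer is its read frequency for a factor divided by its frequency for the tag-only sample.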

Experiment [2] has as its target T2, ELK1 (Homo sapiens, UniProt P19419 1-428).
T2 sequence: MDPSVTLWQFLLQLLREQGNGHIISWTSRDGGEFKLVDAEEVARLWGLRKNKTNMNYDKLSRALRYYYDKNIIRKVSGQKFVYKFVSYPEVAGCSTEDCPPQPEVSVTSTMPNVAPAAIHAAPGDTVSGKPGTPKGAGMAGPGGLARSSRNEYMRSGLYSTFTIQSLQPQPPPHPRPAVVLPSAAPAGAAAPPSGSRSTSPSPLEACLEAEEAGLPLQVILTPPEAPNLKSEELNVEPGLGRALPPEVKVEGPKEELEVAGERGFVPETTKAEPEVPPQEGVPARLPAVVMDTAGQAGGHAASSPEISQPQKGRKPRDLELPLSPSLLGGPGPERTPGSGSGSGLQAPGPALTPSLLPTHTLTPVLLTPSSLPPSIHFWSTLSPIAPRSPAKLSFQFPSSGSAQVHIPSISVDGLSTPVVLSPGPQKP
The method, boiled down: as §1

Experiment [3] addresses T3, GABPA (Homo sapiens, UniProt Q06546 1-454).
T3 sequence: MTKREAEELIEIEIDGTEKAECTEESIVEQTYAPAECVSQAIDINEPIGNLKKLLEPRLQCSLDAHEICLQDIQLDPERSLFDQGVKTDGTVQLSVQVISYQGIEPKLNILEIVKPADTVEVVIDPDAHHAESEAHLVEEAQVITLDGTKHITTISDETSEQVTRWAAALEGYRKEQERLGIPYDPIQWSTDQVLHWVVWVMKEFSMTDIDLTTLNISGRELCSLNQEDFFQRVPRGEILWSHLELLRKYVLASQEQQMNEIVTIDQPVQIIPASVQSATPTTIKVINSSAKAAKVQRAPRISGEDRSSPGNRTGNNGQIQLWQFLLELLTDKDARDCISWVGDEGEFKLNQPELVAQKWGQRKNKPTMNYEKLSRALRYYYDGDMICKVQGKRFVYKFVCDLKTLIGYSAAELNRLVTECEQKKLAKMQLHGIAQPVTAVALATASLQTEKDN
The method in brief:
as §1

The target in experiment [4] is T4, ERG (Homo sapiens, UniProt P11308 1-479).
T4 sequence: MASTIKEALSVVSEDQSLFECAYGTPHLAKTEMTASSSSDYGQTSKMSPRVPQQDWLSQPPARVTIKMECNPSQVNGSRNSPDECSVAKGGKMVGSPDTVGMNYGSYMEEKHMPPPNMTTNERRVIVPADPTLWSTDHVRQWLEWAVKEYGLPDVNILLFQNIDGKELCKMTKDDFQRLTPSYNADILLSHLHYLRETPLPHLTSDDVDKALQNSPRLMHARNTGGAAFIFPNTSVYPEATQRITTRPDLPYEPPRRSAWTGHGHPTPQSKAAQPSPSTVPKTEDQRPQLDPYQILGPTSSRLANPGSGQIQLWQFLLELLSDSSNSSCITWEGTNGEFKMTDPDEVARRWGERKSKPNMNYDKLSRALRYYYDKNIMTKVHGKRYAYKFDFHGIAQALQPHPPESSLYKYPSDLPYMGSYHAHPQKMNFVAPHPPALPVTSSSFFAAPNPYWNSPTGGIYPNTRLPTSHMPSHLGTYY
The method in brief: as §1

The target in experiment [5] is ELF1 (Homo sapiens, UniProt P32519 1-619). The method in brief: as §1
ELF1, sequence (P32519 whole entry): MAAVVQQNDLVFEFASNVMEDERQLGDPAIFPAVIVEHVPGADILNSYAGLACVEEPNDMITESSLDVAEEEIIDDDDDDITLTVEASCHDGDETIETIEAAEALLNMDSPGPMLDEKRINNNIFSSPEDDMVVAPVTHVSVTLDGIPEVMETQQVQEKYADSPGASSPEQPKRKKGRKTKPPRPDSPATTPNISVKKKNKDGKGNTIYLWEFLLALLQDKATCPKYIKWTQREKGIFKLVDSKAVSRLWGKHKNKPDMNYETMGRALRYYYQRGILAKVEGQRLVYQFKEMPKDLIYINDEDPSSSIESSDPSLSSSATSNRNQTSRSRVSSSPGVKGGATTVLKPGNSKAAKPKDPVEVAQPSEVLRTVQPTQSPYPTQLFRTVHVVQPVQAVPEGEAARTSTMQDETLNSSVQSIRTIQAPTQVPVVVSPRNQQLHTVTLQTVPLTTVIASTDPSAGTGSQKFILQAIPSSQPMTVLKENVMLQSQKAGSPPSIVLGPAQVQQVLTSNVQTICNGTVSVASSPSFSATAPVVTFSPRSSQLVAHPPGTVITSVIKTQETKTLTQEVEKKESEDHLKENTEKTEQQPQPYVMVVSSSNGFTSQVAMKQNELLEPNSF
The target of experiment [6] is T5, EHF (Homo sapiens, UniProt Q9NZC4 1-300).
T5 sequence: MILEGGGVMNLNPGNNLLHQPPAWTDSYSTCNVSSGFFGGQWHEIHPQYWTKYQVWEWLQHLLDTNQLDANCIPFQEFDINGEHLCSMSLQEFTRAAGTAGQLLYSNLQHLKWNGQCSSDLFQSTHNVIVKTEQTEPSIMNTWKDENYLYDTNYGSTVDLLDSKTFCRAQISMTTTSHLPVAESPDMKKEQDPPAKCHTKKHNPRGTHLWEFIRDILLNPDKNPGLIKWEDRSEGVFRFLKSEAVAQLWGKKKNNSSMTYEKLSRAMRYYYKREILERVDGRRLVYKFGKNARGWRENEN
The method in brief: as §1

In experiment [7] the target is SPI1 (Homo sapiens, UniProt P17947 1-270). The method, boiled down: as §1
Experiment [8] concerns the target SPIB (Homo sapiens, UniProt Q01892 1-262). The method in brief: as §1
For experiment [9], the target named is T6, ELK3 (Homo sapiens, UniProt P41970 1-407).
T6 sequence: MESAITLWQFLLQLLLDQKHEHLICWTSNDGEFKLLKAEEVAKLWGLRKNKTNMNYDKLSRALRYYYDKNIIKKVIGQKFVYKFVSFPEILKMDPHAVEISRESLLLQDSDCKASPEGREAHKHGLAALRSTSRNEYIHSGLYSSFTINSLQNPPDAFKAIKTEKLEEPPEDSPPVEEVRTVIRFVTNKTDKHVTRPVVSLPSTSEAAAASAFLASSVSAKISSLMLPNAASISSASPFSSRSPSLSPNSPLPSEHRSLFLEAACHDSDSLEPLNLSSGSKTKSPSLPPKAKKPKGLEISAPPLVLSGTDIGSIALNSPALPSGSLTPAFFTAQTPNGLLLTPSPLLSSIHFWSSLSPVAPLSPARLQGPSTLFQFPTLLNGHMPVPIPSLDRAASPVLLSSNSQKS
The method, boiled down: as §1

Experiment [10] addresses T7, FEV (Homo sapiens, UniProt Q99581 1-238).
T7 sequence: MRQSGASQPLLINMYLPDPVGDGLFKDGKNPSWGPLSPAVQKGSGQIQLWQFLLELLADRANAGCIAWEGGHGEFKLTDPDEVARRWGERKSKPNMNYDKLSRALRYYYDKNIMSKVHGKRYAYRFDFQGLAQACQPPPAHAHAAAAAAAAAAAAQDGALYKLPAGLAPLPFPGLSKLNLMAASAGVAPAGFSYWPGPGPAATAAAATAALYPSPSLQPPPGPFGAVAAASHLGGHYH
The method in brief: as §1

Experiment [11] concerns the target ETV5 (Homo sapiens, UniProt P41161 1-510). The method in brief: as §1
For experiment [12], the target named is T8, SPIC (Homo sapiens, UniProt Q8N5J4 1-248).
T8 sequence: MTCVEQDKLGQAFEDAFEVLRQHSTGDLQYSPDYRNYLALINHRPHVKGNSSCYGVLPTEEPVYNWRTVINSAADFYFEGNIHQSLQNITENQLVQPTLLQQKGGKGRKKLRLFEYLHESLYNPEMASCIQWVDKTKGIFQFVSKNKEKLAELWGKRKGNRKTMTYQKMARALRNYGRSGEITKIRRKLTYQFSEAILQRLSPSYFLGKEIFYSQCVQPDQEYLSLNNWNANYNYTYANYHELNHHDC
The method in brief: as §1

Experiment [13] addresses ELF4 (Homo sapiens, UniProt Q99607 1-663). The method, boiled down: as §1
Experiment [14] deals with T9, ELK4 (Homo sapiens, UniProt P28324-2 1-405).
T9 sequence: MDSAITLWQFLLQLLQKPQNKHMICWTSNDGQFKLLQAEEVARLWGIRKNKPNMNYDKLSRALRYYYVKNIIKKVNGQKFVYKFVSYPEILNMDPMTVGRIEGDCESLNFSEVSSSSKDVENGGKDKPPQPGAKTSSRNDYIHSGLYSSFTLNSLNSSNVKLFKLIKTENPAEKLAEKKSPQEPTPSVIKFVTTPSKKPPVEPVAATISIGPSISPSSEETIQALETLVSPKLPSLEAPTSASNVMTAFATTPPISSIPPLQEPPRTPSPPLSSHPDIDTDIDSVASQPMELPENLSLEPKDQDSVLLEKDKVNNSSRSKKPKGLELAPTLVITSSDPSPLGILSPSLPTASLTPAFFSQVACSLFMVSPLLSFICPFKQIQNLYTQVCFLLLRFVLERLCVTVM
The method in brief:
as §1

The target of experiment [15] is T10, ETV2 (Homo sapiens, UniProt O00321 1-342).
T10 sequence: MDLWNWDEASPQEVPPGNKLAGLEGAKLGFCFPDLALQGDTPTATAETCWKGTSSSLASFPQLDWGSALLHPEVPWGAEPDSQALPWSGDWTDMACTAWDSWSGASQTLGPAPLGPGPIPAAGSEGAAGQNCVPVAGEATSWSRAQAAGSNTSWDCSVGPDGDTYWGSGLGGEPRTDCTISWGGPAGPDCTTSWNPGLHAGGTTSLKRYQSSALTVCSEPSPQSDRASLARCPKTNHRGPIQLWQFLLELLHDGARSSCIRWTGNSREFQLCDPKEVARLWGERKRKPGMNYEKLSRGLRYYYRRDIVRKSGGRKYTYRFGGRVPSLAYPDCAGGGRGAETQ
The method in brief:
as §1

In experiment [16] the target is T11, ELF3 (Homo sapiens, UniProt P78545 1-371).
T11 sequence: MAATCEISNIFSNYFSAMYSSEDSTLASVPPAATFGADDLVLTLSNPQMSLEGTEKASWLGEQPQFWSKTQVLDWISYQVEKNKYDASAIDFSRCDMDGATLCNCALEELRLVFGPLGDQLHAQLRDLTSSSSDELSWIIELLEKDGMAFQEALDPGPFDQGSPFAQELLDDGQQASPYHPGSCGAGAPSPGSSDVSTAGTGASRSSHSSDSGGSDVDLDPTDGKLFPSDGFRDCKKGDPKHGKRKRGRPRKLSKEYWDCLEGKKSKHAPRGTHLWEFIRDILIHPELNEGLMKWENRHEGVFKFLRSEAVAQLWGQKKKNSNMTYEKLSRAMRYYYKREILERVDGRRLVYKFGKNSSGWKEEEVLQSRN
The method, boiled down: as §1

The target in experiment [17] is ETV1 (Homo sapiens, UniProt P50549 1-477). The method in brief: as §1
ETV1, sequence (P50549 whole entry): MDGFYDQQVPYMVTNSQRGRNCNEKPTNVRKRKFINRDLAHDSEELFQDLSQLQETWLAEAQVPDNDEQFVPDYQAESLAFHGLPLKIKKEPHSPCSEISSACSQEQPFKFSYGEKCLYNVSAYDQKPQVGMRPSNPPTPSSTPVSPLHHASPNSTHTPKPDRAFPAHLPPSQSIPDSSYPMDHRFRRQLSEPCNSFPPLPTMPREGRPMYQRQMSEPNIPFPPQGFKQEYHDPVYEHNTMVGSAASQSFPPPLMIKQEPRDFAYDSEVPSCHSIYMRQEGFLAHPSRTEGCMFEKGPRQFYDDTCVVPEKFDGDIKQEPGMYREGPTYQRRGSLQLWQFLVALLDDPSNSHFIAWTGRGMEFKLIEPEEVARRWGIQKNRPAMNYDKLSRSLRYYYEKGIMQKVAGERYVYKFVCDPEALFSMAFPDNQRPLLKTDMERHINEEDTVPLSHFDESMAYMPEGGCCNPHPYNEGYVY

ELF4, sequence (Q99607 whole entry): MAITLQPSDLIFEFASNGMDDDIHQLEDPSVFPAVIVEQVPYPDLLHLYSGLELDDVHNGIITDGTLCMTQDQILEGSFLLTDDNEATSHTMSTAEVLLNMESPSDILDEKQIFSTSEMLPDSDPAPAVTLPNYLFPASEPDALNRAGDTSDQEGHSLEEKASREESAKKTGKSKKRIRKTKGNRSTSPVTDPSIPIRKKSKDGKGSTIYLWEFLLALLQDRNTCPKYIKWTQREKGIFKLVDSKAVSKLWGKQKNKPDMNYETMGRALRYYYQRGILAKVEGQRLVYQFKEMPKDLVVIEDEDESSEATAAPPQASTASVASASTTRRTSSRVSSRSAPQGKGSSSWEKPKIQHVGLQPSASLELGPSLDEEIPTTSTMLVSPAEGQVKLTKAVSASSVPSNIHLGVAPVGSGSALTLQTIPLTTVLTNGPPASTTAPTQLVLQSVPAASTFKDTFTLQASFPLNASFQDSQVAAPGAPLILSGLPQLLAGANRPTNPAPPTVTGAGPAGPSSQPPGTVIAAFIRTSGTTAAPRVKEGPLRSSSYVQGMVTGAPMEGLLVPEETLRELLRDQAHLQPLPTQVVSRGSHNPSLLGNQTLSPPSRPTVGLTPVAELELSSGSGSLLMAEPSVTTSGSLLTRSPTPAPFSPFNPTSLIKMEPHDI
ETV5, sequence (P41161 whole entry): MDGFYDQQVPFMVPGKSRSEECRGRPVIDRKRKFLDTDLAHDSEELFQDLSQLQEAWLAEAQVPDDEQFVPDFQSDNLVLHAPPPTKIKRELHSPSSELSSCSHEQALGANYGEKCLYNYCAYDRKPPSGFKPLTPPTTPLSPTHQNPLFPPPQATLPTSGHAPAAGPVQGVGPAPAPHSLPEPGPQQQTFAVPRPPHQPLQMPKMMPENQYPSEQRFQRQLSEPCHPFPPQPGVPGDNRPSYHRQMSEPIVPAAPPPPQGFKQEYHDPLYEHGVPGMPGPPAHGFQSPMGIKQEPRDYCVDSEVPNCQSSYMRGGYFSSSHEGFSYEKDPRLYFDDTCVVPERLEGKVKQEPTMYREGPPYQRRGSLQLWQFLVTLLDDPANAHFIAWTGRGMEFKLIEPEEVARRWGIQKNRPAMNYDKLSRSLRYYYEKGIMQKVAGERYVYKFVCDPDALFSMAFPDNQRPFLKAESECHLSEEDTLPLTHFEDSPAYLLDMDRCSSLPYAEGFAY
SPIB, sequence (Q01892 whole entry): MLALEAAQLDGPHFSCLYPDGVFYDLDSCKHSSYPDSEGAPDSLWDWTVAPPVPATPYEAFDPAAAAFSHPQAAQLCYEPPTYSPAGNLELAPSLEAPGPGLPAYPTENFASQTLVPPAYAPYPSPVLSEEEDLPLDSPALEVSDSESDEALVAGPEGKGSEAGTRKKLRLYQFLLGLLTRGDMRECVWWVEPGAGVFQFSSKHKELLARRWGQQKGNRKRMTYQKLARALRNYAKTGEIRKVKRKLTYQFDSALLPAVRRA

Turning to CGTACC, the binding signal in [1] is 1.24 fold enrichment (6-mer frequency, TF over GST control); in experiment [2] it was 1.15 fold enrichment (6-mer frequency, TF over GST control); in [3] it was 1.18 fold enrichment (6-mer frequency, TF over GST control); in [4], 1.12 fold enrichment (6-mer frequency, TF over GST control); in experiment [5], 1.15 fold enrichment (6-mer frequency, TF over GST control); in experiment [6], 1.15 fold enrichment (6-mer frequency, TF over GST control). Also, the binding signal is 1.14 fold enrichment (6-mer frequency, TF over GST control) in experiment [7]; 1.12 fold enrichment (6-mer frequency, TF over GST control) in experiment [8]; 1.21 fold enrichment (6-mer frequency, TF over GST control) in [9]; 1.19 fold enrichment (6-mer frequency, TF over GST control) in experiment [10]; 1.17 fold enrichment (6-mer frequency, TF over GST control) in [11]; 1.14 fold enrichment (6-mer frequency, TF over GST control) in [12]. Further, the binding signal in experiment [13] was 1.17 fold enrichment (6-mer frequency, TF over GST control); in [14] it was 1.18 fold enrichment (6-mer frequency, TF over GST control); in [15], 1.15 fold enrichment (6-mer frequency, TF over GST control); in experiment [16], 1.25 fold enrichment (6-mer frequency, TF over GST control); in experiment [17] it was 1.26 fold enrichment (6-mer frequency, TF over GST control).
